# Test results: PubChem BioAssay (NCI)
# About 79,000 compounds went through this panel and 15% of them were active in at least one assay; those are over-represented in the sample as a whole. Values without a mark were called inactive. Active and inactive are the calls of the source. Cut-off read from the data, not from the text of the source: active = growth inhibition above about 70%; inactive = the rest.
# Legend:
# [1] = NCI Yeast Anticancer Drug Screen. Data for the rad50 strain (AID 155);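 note: 0% = growth of vehicle-only cultures of the same strain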; conditions: S. cerevisiae rad50 strain growth inhibition; at 50.0 µM; active compounds read high
# In short: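 DNA repair mutant yeast, compound exposure, growth read-out; inhibition is taken relative to vehicle.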
# [2] = NCI Yeast Anticancer Drug Screen. Data for the mec2-1 strain (AID 157); conditions: S. cerevisiae mec2-1 strain, at 50.0 µM, active compounds read high
# In short: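 Test agents were screened against the mec2-1 yeast strain, with defined DNA repair or cell cycle alteration. Growth was scored as inhibition against vehicle-only controls.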
# [3] = NCI Yeast Anticancer Drug Screen. Data for the sgs1 mgt1 strain (AID 161);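 note: 0% = growth of cultures given vehicle only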; conditions: S. cerevisiae sgs1 mgt1 strain, at 50.0 µM, active compounds read high
# In short: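 Inhibition of yeast growth, normalised to vehicle-treated controls, is reported for a strain bearing genetic alterations in DNA damage repair.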
# [4] = NCI Yeast Anticancer Drug Screen. Data for the cln2 rad14 strain (AID 165);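 note: 0% = growth equal to vehicle treated cultures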; conditions: S. cerevisiae cln2 rad14 strain, at 50.0 µM, active compounds read high
# In short: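 Growth of compound-exposed yeast (cln2 rad14 genotype) measured and expressed as inhibition relative to vehicle.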
# [5] = NCI Yeast Anticancer Drug Screen. Data for the bub3 strain (AID 167); conditions: S. cerevisiae bub3 mutant strain, at 50.0 µM, active compounds read high
# In short: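 In this screen, a yeast mutant lacking normal mitotic checkpoint function is challenged with compound. Relative growth versus vehicle gives the inhibition value.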
# [6] = NCI Yeast Anticancer Drug Screen. Data for the mlh1 rad18 strain (AID 175); conditions: S. cerevisiae mlh1 rad18 strain growth inhibition; at 50.0 µM; active compounds read high
# In short: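 In this whole-cell yeast screen, a strain with altered DNA damage repair is challenged with compound, and its growth is measured against matched vehicle-treated controls.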
SMILES,growth inhibition [1],growth inhibition [2],growth inhibition [3],growth inhibition [4] [%],growth inhibition [5],growth inhibition [6]
O=C(CN1CCOCC1)NC(=O)c1ccccc1,-3.6%,-3.6%,6.25%,1.5,-0.1%,-10.7%
CC(C)(CO)N=Cc1ccc(Cl)c(Cl)c1,2.35%,-13.2%,-16.5%,-3.1,-11.5%,-24.6%
CCn1nc(C(=O)O)c(=O)c2cc3c(cc21)OCO3,8.1%,7.2%,-9.85%,-15.7,-3.9%,7.4%
COc1cc2cnc(-c3ccncc3)c(O)c2cc1OC,30.9%,40.6%,37.2%,1.9,36.2%,28.6%
O=[N+]([O-])c1ccc(-c2nc3ccc(Cl)cc3[nH]2)cc1,-16.1%,30.9%,25.2%,21.9,9.55%,44.5%
Cc1cccc2c1NC(O)c1cccn1C2=O (stereo not drawn),6.45%,2.75%,5.55%,-22.4,-18.6%,-2.4%
N#Cc1nccc2ccccc12,12.2%,-13.3%,-13.1%,-29.1,-1.4%,-13.4%
Cc1cccc(C)c1Nc1n[nH]c(=S)s1,18.3%,33.8%,45.5%,0.8,44.5%,13.9%
NCC(N)C(O)C(O)C(O)CO (stereo not drawn),5.65%,-2.25%,-2.85%,-43.1,-16.4%,2.7%
CNCC(=O)Nc1ccc2c(c1)C(=O)c1ccc(NC(=O)CNC)cc1C2=O,11.5%,13.9%,19.4%,-2.25,-11.9%,23.8%
CC1(C)OC2COC3OC(C)(C)OC3(CO)C2O1 (stereo not drawn),-1.7%,-17.8%,-6.1%,-4.9,20.5%,5.15%
CCOC(=O)C(NC(=O)c1ccccc1)C1NC(C(=O)O)C(C)(C)S1 (stereo not drawn),-23.1%,5.6%,-5.1%,-21.8,0.8%,3.55%
c1coc(CNc2ncnc3nccnc23)c1,-16.9%,-4.35%,-15.6%,-20.2,-32.5%,-4.45%
CCCCCCCCCCCSc1ccc2ccccc2c1,5.75%,14.7%,6.75%,-20.5,-18.6%,5.3%
CN(C)C=Nc1ccn(C2CC(F)C(CO)O2)c(=O)n1 (stereo not drawn),4.55%,13.2%,-22.4%,-7.85,8.8%,13%
CCOC(=O)C(Br)(C(=O)OCC)C(C)C,3.75%,-0.8%,-16.8%,-16,10.8%,9.1%
c1ccc2sc(-c3nc4ccccc4s3)nc2c1,26.3%,11.7%,5.55%,-21.7,8.3%,12.4%
COC(=O)C(C(=O)C(=O)Nc1ccc(Br)cc1)c1nc2ccc(Cl)cc2[nH]c1=O (stereo not drawn),-11%,-5.1%,21.9%,7.05,-1.55%,2.8%
Cc1ccc(N=Nc2ccc(O)c(CN(C)C)c2)cc1,-14.6%,-9.15%,-24.4%,-39.8,18%,-17.1%

SMILES,growth inhibition [1],growth inhibition [2],growth inhibition [3],growth inhibition [4] [%],growth inhibition [5],growth inhibition [6]
COc1ccc(OC)c(CSc2ccc(OC)c(OC)c2)c1,18.7%,31.9%,43.8%,13.8,57.9%,33%
Cc1cnccc1P(=O)(O)O,13.7%,-4.8%,6.7%,-21.7,-3.55%,5.65%
Cc1cc(N(CCC#N)CCC#N)ccc1/C(N=Nc1ccc([N+](=O)[O-])cc1)=N\NC(=O)c1cc(Cl)ccc1C(=O)c1ccccc1,9.3%,3.15%,-15.7%,-4.25,-22.4%,7.7%
Cc1cc(Cl)ccc1OCCCC(=O)NC(Cc1c[nH]c2ccccc12)C(=O)O (stereo not drawn),3.35%,2.9%,17.7%,22.4,-2.4%,9.35%
CC(O)CNCc1ccc(N(C)C)cc1 (stereo not drawn),-15.8%,0.4%,6.8%,-8.85,-4.65%,13.7%
CC(=O)CC(=O)Nc1cc(C)c(NC(=O)CC(C)=O)cc1C,26.2%,26.6%,31.1%,7.55,38.8%,30.6%
O=C(C(c1ccccc1)c1ccccc1)N(CCO)c1ccccc1,-12%,-28.6%,-4.2%,-9.5,-4.6%,-0.65%
CSc1nc(N)c(NS(=O)(=O)c2ccccc2)c(=O)[nH]1,-10.6%,-18.1%,-17.6%,-2.9,6.95%,6.05%
O=C/C=C/c1ccc2c(c1)OC(CO)C(c1ccc(O)c(O)c1)O2 (stereo not drawn),9.15%,2.2%,6.7%,8.15,9.7%,3.2%
Cc1cc(N)c2cc(N)ccc2n1,99.6% (active),99.5% (active),99.4% (active),64.7,99.2% (active),98.2% (active)
COc1cc(COC(=O)c2ccc(CSc3ccc(Cl)cc3)o2)cc(OC)c1OC,-19.4%,-33%,-0.75%,-8.4,-13.9%,-10.8%
COc1ccc(C2SC(N)=Nc3c2c(C)nn3C(=O)c2ccc(Cl)cc2)cc1 (stereo not drawn),3.7%,-14.8%,22.6%,-18.1,-11.3%,7.8%
O=C(N/N=C/c1ccc(Cl)cc1Cl)c1ccccc1SSc1ccccc1C(=O)N/N=C/c1ccc(Cl)cc1Cl,-19.1%,1.55%,-5.45%,-8.1,-9.75%,19.8%
[N-]=[N+]=NC1=NNC2(C(=O)N1)c1ccccc1-c1ccccc12,-6.35%,-17.5%,-22.9%,-5.75,-30.1%,-18.6%
O=C(OCC(OC(=O)c1ccccc1)C(OC(=O)c1ccccc1)C(COC(=O)c1ccccc1)OC(=O)c1ccccc1)c1ccccc1 (stereo not drawn),67%,26.1%,56.9%,0.2,16.4%,52.4%
O=C(Nc1ccc(S(=O)(=O)N2CCCCC2)cc1)OC1CCCC1,3.85%,14.7%,1.15%,18.9,14.8%,-12.6%
CC(O)CN1CCN(CC(C)O)C(C)C1 (stereo not drawn),-10.1%,1.65%,0%,1.35,-7.2%,4.75%
CC(COc1ccccc1)N(CCCl)Cc1ccccc1 (stereo not drawn),2.7%,10.8%,-1.4%,-43.3,38%,1.8%
COc1ccc2c(c1CCl)C(=O)OC2,13.6%,-9.1%,-2.05%,-20.6,12.2%,-1.05%
